HTT ATP protect: qHTS Multiplex Assay to Identify Dual Action Probes in a Cell Model of Huntington: Cytoprotection (ATP). PC12 HTT-Q103 induced, cytoprotection, ATP luminescence, 40 h. Potency, µM (doses to about 56.4 µM), for inactives: cytoprotection (ATP increase), hits mostly activators. 0.14% of 230,000 active. AID 1471, 2008; further: potency means the concentration at half of the fitted maximal effect; % of control where 0% means no effect; nearly all actives have a fitted effect of over 45% in size
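Huntington model: PC12 line, ecdysone-inducible HTTQ103 exon1–GFP, tebufenozide 100 nM. Test articles in a dose series. Endpoint luminescence from cellular ATP.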
IMPase cell inh: qHTS Assay for Identifying the Cell-Membrane Permeable IMPase Inhibitors. Inositol monophosphatase 1 (Rattus norvegicus), P97697. CHO-M1 cells, IP1 accumulation, HTRF TR-FRET ratio. inhibition (IP1 accumulation), % at 46.1 µM. 120,000 tested, under 10 active; active means well fitted curve in the direction sought with a large enough effect in the signal ratio, not every such curve was filed as active; inconclusive means small, poorly fitted or top-dose-only effect, or a change in a side signal; inactive means no such curve, though single readings can be large or run the other way; the % refers to the signal ratio;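 further: cells stimulated with carbachol in lithium chloride buffer; plate controls were DMSO basal wells for no effect and reference inhibitor wells for full effect; higher means more IMPase inhibition seen as more IP1 and lower FRET ratio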
Target sequence (P97697 whole entry, looked up): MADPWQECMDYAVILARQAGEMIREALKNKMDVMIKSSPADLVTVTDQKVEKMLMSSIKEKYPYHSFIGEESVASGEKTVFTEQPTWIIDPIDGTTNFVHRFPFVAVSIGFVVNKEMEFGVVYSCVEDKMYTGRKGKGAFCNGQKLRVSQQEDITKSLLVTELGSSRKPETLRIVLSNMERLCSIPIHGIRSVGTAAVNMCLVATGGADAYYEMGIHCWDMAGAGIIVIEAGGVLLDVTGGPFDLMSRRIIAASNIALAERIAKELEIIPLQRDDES
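In this qHTS, compounds (final up to 46 uM) act on CHO-M1 cells that are then activated through the M1 receptor with carbachol, in pH 7.4 buffer containing 50 mM LiCl, for 30 min. IP1 accumulation is quantified by the IP-One immunoassay.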
HTT aggregate: qHTS Multiplex Assay to Identify Dual Action Probes in a Cell Model of Huntington: Aggregate Formation (GFP). PC12 HttQ103-GFP aggregates, Acumen cytometry, 40 h. Potency, µM (highest dose often 46.1 µM), for inactives: at the highest dose activity change, negative = inhibition, usual class: inhibitors. 1.1% of 220,000 active; further: potency means the concentration at half of the fitted maximal effect; on the % scale 0 is the no-effect control and ±100 the full control effect; nearly all actives have a fitted effect of over 60% in size
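Quantitative HTS on tebufenozide-induced (100 nM) PC12 cells stably expressing polyQ103 Huntingtin exon 1–GFP. Reduction of bright GFP aggregates, detected by laser scanning cytometry after lysis, identified actives across the titration.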
ALDH1A1 block: qHTS Assay for Inhibitors of Aldehyde Dehydrogenase 1 (ALDH1A1); Aldehyde dehydrogenase 1A1 (Homo sapiens), P00352; Purified ALDH1A1, NADH fluorescence, propionaldehyde substrate; Potency, µM (series often up to 75.3 µM), without a hit: at the highest dose activity, negative = inhibition, most hits filed as inhibitors; 7.3% of 220,000 active; active means well fitted inhibition curve with a large enough effect, not every such curve was filed as active; inconclusive means small, poorly fitted or top-dose-only effect, or another doubt; inactive means no such curve, though single readings can be large or run the other way;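 further: potency means the concentration at half of the fitted maximal effect; plate controls were no enzyme wells and a reference inhibitor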
IMPase Li inh: qHTS Assay for Identifying the Cell-Membrane Permeable IMPase Inhibitors: Potentiation with Lithium | CHO-M1 cells, IP1 TR-FRET (IP-One), carbachol + lithium | Potency, µM (series often up to 59.4 µM), for inactives: top-dose activity, negative = IMPase inhibition, usual class: inhibitors | 0.35% of 210,000 active | AID 1457, 2008;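 further: IP1 builds up when IMPase is blocked and the TR-FRET signal falls; potency means the concentration at half of the fitted maximal effect; plate controls were basal vehicle for no effect and high inhibitor control for full effect; nearly all actives have a fitted effect of over 50% in size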
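Lithium-sensitised IP1 accumulation assay; M1-expressing CHO cells treated 30 min at 37C with compound. Competitive antibody detection by time-resolved FRET followed a 10 min room-temperature lysis step.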
HPGD block: qHTS Assay for Inhibitors of HPGD (15-Hydroxyprostaglandin Dehydrogenase); 4.3% of 150,000 active; purified HPGD, NADH fluorescence kinetic, PGE2 substrate; Potency, µM, without a hit: at the top dose activity change, negative = inhibition, actives largely listed as inhibitors; 15-hydroxyprostaglandin dehydrogenase [NAD(+)] (Homo sapiens), P15428; active means well fitted inhibition curve with a large enough effect, not every such curve was filed as active; inconclusive means small, poorly fitted or top-dose-only effect, or another doubt; inactive means no such curve, though single readings can be large or run the other way; further: potency means the concentration at half of the fitted maximal effect; on the % scale 0 is the no-effect control and ±100 the full control effect
Target sequence (P15428 whole entry, looked up): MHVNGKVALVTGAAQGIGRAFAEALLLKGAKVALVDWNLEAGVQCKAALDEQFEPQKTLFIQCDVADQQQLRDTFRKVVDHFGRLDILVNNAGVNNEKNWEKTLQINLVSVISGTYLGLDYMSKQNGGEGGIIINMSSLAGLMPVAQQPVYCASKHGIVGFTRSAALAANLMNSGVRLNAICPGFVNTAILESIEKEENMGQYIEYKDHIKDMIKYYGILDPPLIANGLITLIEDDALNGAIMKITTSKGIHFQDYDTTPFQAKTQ
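20 nM HPGD preincubated 15 min at room temperature with compound in 50 mM Tris-HCl pH 8, 0.01% Tween 20. Started with 1 mM NAD+ and 30 uM prostaglandin E2; NADH fluorescence (360/450 nm) read 5 times over 30-s intervals, last minus first.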
* hit, by the source's call; ? = inconclusive; nt = no result given; [ ] = another dose, or the depositor's remark. Compounds with a hit are over-represented: about 9.4% of the library has one in this group of screens. Unless noted, the call rests on the fitted dose curve; in most records, active means well fitted curve in the direction sought with a large enough effect; inconclusive means small, poorly fitted or top-dose-only effect, or another doubt; inactive means no such curve, though single readings can be large; an effect the other way counts as inactive or inconclusive.

SMILES	HTT ATP protect	IMPase cell inh	HTT aggregate	ALDH1A1 block	IMPase Li inh	HPGD block
Cc1cccc(Nc2ncnc(N)c2[N+](=O)[O-])n1	16%[10 µM]	nt	?	-4%	6%	nt
COc1ccc(C(C#N)N2CCCCC2)cc1OC (stereo not drawn)	-1%[10 µM]	1	8%	?	-13%[38.3 µM]	-10%
Oc1cc2c(cc1O)[C@@H]1c3ccc(O)c(O)c3OC[C@]1(O)C2	-120%	nt	nt	-2%	17%	11µM*
COc1ncc2nc(-c3cccs3)c(=O)n(C)c2n1	11%	nt	nt	?	-7%	nt
O=c1ccn(CCc2c[nH]c3ccccc23)c2c1CCCC2	-47%	nt	-10%	14µM*	4%	nt
CCOc1ccc(/C=C2\SC(=S)N(N3C(=O)C4CC4C3=O)C2=O)cc1 (stereo not drawn)	-81%	nt	-14%	?	-5%	nt
CCCS(=O)(=O)N1CCC(C(=O)NCCCN(CC)c2cccc(C)c2)CC1	nt	21	32µM*	3%	-2%	-8%
COc1ccc(-c2nc3ccccc3c(=O)n2NC(=S)N(C)C)cc1	20%[10 µM]	3	9%	4µM*	0%	14µM*
COC(=O)c1ccc(Cn2nnc3sc4c(c3c2=O)CCC(C)C4)cc1 (stereo not drawn)	nt	-5	nt	nt	nt	nt
COC(=O)c1cc(-c2ccccc2)sc1NC(=O)CN1C(=O)c2ccccc2C1=O	-22%	4	3%	25µM*	-1%[38.3 µM]	?
Cc1[nH]n(-c2ccccc2)c(=O)c1C(C[N+](=O)[O-])c1ccc(Br)cc1 (stereo not drawn)	-1%	4	-28%	22µM*	37%[38.3 µM]	?
Cc1c(NC(=S)Nc2ccccc2C(F)(F)F)cccc1[N+](=O)[O-]	15%[10 µM]	-6	6%	22µM*	nt	nt
COc1ccc(C(=O)/C(C#N)=N/Nc2ccccc2[N+](=O)[O-])cc1	-2%[10 µM]	nt	?	-2%	12%	-14%
O=[N+]([O-])c1cccc(-c2n[nH]c(=S)n2Cc2ccccc2)c1	15%[10 µM]	nt	19%	?	-2%	25µM*
CC(=O)c1ccc(Nc2ccc(-c3ccccc3C)nn2)cc1	-11%[10 µM]	nt	6%[9.22 µM]	7.1µM*	11%	nt
COCC(C)N=C1NN=C(c2ccc(NC(C)=O)cc2)CS1 (stereo not drawn)	5%[10 µM]	nt	8%	?	5%	nt
O=C(c1cnccn1)N1CCC2(CC1)CN(Cc1nccs1)C2	-5%	nt	nt	5%	4%	-8%
CCOC(=O)C1CCCN(C(=O)CC(c2ccccc2)c2ccccc2)C1 (stereo not drawn)	7%[10 µM]	8	-19%	-9%	6%	28µM*
COc1cc(/C=C(\C#N)C(=O)NCC2CCCO2)c([N+](=O)[O-])cc1OC (stereo not drawn)	-20%[10 µM]	5	?	?	3%[38.3 µM]	28µM*
CCn1ncc(CNC(=O)C2(C)CC2(Cl)Cl)c1C (stereo not drawn)	25%[10 µM]	nt	-4%	-1%	1%	11µM*
CCC(C)NC(=O)Cn1c(=O)n(Cc2ccc(C(=O)NCc3ccc(C)cc3)cc2)c(=O)c2ccccc21 (stereo not drawn)	nt	4	nt	nt	nt	nt
CCCCCCCC/C=C\CCCCCCCC(=O)NCCCC(=O)O	-2%	nt	nt	10%	2%	-1%
CC(C)c1onc(C(=O)N2CCOCC2)c1[N+](=O)[O-]	8%	nt	1%	0%	-7%	nt
Cc1ccc(NC(=O)CNc2ccccc2CN(C)C2CCCCC2)cc1	-30%	nt	-10%	20µM*	8%	nt
Cc1ccc(S(=O)(=O)NCC(=O)N/N=C/c2ccc(Cl)cc2Cl)cc1	-8%[10 µM]	-7	3%	7.1µM*	-6%	-4%
O=C(CSc1ccc2nnc(-c3ccncc3)n2n1)Nc1nccs1	-5%	nt	-15%	3%	3%	nt
